From the supplement of paper PMC10646978 come the findings set out here.

Molecules are shown by their SMILES. ± gives the standard deviation.

The subject of the assay is RAW-Dual (murine macrophage reporter line). The assay is described as follows: NF-kB reporter (SEAP) activity fold change vs agonist alone; higher = enhanced NF-kB activity. As to conditions: modulator concentration 10 µM; agonist: CpG ODN 1826 0.5 ug/mL. A digest of the protocol:
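In 384-well plates holding 50 000 RAW-Dual murine macrophage reporter cells per well, compound at 10 μM final was pre-incubated for 1 hour at 37 °C, after which a PRR agonist was added overnight. Supernatant SEAP read with QUANTI-Blue at 620 nm absorbance reported NF-κB, and Lucia luciferase read with QUANTI-Luc luminescence reported IRF. Fold change values come from dividing each reporter signal by the mean of agonist-only control wells on the same plate, averaged over replicate plates with propagated errors.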
For the molecule `CC1ON(c2ccc(Cl)c(Cl)c2)C(=O)NC1=O` (stereo not drawn), the NF-kB reporter amounted to 1.02 ± 0.13.
The same measure for `Oc1ccc2ccccc2c1SSc1c(O)ccc2ccccc12`: 0.639 ± 0.15.
For `COc1ccc2cc1Oc1ccc(cc1)C[C@H]1c3c(cc4c(c3Oc3cc5c(cc3OC)CCN(C)[C@@H]5C2)OCO4)CCN1C`, the NF-kB reporter was found to be 0.195 ± 0.011.
The figure for `CCOc1ccc(OCCCCOc2cccc(C)c2)cc1` is 0.961 ± 0.094; for `Cc1cccc(C)c1N(CC(=O)Nc1ccc(-c2ncon2)cc1)C(=O)C1CCS(=O)(=O)CC1` it is 1.06 ± 0.083.
The same measure for `c1ccc(-n2nnnc2Sc2ncnc3sc4c(c23)CCCC4)cc1`: 0.74 ± 0.043; for `O=S(=O)(Cc1ccccc1)Nc1ccccn1`: 0.951 ± 0.054.
For the molecule `COc1c(C)c2c(c(O)c1C/C=C(\C)CCC(=O)O)C(=O)OC2`, the NF-kB reporter came out at 0.602 ± 0.047.
The same measure for `O=C(CCCN1CCN(c2ccccn2)CC1)c1ccc(F)cc1`: 0.595 ± 0.084; for `Cc1cc(OC2CCN(C(=O)c3csc(C)n3)CC2)nc(C)n1`: 1.01 ± 0.051.
The figure for `O=C1C(Cl)=C(N2CCCCC2)C(=O)N1c1ccc(Cl)c(Cl)c1` is 0.687 ± 0.14; for `CN(C)CCC(c1ccccc1)c1ccccn1.O=C(O)/C=C\C(=O)O` (stereo not drawn) it is 0.373 ± 0.016; for `CS(=O)(=O)N(CC(=O)NC1CC1)c1cccc2ccccc12` it is 1.04 ± 0.095.
In the case of `Cc1ccc(-c2cc(NC(=O)c3ccc([N+](=O)[O-])cc3)[nH]n2)cc1`, the NF-kB reporter amounted to 1.43 ± 0.11.
The figure for `Cn1nc(CNS(=O)(=O)c2cccc(C(F)(F)F)c2)c2c1CCOC2` is 1.13 ± 0.34.
In the case of `CC(C)NCC(O)COc1cccc2ccccc12.Cl` (stereo not drawn), the NF-kB reporter amounted to 0.858 ± 0.12.
The figure for `CCOC(=O)C1=C(C)N(c2ccc(OC)cc2)C(=O)C1=Cc1ccc(C(=O)O)cc1` is 0.751 ± 0.13; for `Oc1ccc(N=Cc2ccccc2O)cc1` it is 1.35 ± 0.17.
